Compound activity: PubChem, National Center for Advancing Translational Sciences (NCATS)
NPC1 prom act: activates the NPC1 promoter; Huh7 NPC1 promoter luciferase reporter, 24 h; Potency, µM (top dose mostly 9.22 µM), inactives show top-dose activation, most hits filed as activators; 320,000 compounds, 2.4% hits; note: % of control where 0% means no effect; nearly all actives have a fitted effect of over 60% in size
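Readout is luciferase luminescence, reflecting NPC1 promoter activation in stably transfected Huh7 cells after 24 h compound exposure at 37 °C in reduced-serum medium with 10% FBS.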
ELG1 DNA repair: inhibitors of ELG1-dependent DNA repair in HEK293T cells; HEK293T ELG1-luciferase reporter, luminescence, 16 h; DNA damage induced by 5-fluorouridine; Potency, µM (series often up to 46.1 µM), inactives show at the highest dose activity change, negative = inhibition, most hits filed as inhibitors; 330,000 compounds, 2.3% hits; note: % is set by controls: 0 for no effect and ±100 for the full control effect; nearly all actives have a fitted effect of over 55% in size
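5-Fluorouridine DNA damage + compound/DMSO, 2,000 cells/well, 16 h, 37 °C/5% CO2. ONE-Glo, 30 min RT, luminescence. Readout = decrease in reporter signal.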
Rab9 promoter act: activates the Rab9 promoter. Potency, µM (series often up to 9.22 µM), for the others: at the highest dose activation, negative = inhibition, hits mostly activators. 320,000 compounds, 2.8% hits. Huh7 Rab9 promoter-luciferase reporter, luminescence, 24 h. AID 485297; note: % of control where 0% means no effect; nearly all actives have a fitted effect of over 60% in size
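Huh7 cells stably carrying Rab9 promoter–luciferase reporter, plated 1500 cells/well, compound added after 2 h and incubated 24 h at 37 °C; luciferase luminescence then read after 10 min with detection reagent.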
SMN2 splice up: SMN2 splice variant enhancement. Potency, µM (highest dose often 46.1 µM), inactives show at the highest dose activity change, positive = activation, usual class: activators. HEK293 SMN2-luciferase splicing reporter, luminescence, 30-36 h. 210,000 compounds, 2.8% hits; note: % of control where 0% means no effect; nearly all actives have a fitted effect of over 55% in size
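qHTS luciferase splicing reporter: luminescence rises when SMN2 exon 7 is included in transfected HEK293 cells. Compound exposure lasted 30-36 h at 37C, with 4.5 mM final sodium butyrate as control, followed by a ONE-Glo read.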
FLuc counter: counter-screen for miR-21 project: firefly luciferase inhibitors or activators; P08659; purified FLuc, Km substrates, luminescence inhibition; Potency, µM (top dose mostly 57.5 µM), without a hit: at the top dose activity change, negative = inhibition, most hits filed as inhibitors; 360,000 compounds, 6.9% hits;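 note: plate controls were vehicle for no effect and reference inhibitor for full effect; nearly all actives have a fitted effect of over 55% in size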
Target sequence (P08659 whole entry, looked up): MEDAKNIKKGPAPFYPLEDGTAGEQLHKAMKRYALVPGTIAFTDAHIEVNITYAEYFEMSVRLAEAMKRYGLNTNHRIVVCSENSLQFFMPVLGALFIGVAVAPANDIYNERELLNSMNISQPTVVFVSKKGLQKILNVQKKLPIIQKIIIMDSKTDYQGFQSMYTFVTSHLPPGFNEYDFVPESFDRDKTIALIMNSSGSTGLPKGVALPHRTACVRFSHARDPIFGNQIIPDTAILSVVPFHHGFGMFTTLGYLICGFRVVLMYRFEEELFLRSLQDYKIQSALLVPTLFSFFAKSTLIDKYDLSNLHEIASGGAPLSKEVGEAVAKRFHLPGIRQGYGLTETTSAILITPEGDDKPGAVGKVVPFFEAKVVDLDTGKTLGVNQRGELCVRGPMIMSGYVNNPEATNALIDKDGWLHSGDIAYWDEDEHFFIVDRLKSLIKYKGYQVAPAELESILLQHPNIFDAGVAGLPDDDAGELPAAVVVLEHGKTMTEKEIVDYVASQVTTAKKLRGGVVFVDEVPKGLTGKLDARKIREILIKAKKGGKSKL
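Biochemical qHTS of compounds, final roughly 60 µM downward over six points, against 10 nM purified firefly luciferase using Km concentrations of substrates (10 uM D-luciferin, 10 uM ATP) in Tris acetate pH 7.5 buffer; luminescence output.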
ELG1 genotox: inducers of genotoxicity in HEK293T ELG1-luciferase cells. HEK293T ELG1-luciferase reporter, luminescence, 16 h. Potency, µM (titrated, usually from 46 µM), without a hit: top-dose activity change, positive = activation, usual class: activators. 330,000 compounds, 1.3% hits. AID 504466; note: % of control where 0% means no effect; nearly all actives have a fitted effect of over 60% in size
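16 hr compound incubation (37 °C, 5% CO2) of HEK293T cells carrying luciferase-tagged ELG1; luciferase then measured by ONE-Glo luminescence after 30 min at RT.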
Starred values were filed as active, the others as inactive; u = inconclusive; x = no result given; [ ] = remark or other dose. Shown are actives, neighbours in structure and some others; about 9.3% of the full set was active somewhere. Calls come from the whole dose curve; as a rule, active = well fitted curve in the direction sought with a large enough effect; inconclusive = small, poorly fitted or top-dose-only effect, or another doubt; inactive = no such curve, though single readings can be large; an effect the other way counts as inactive or inconclusive. Potency is the fitted concentration of half-maximal effect.

SMILES	NPC1 prom act	ELG1 DNA repair	Rab9 promoter act	SMN2 splice up	FLuc counter	ELG1 genotox
O=C(Nc1cccnc1)c1ccc(Cl)c(S(=O)(=O)N2CCCCCC2)c1	6%	21µM*	-2%	-54%	u	-11%
Cc1ccc(-c2nc3cc(N)ccc3o2)cc1	0.45µM*	u	0.45µM*	0.71µM*	0.6µM*	0.33µM*
CC1Cc2ccccc2N1S(=O)(=O)c1cccc(C(=O)N2CCN(c3ncccn3)CC2)c1 (stereo not given)	-11%	19%	25%	0.56µM*	2%	-14%
CCc1ccc(OCC(=O)O/N=C(\N)c2ccncc2)c(Br)c1	3.2µM*	u	2µM*	x	7.6µM*	u
CC(C)C[C@H](NC(=O)c1nc[nH]c1C(=O)N1CCN(C(=O)OC(C)(C)C)CC1)C(=O)OC(C)(C)C	-4%	-6%	20%	x	-3%	-11%
O=S(=O)(Nc1ccc2c(c1)oc1ccccc12)N1CCCC1	-2%	2%	8%	6%	u	0%
Cn1c(SCC(=O)c2ccccc2)nnc1C1CC1	15%	u	13%	-13%	-15%	u
COc1cc(S(=O)(=O)n2ccnc2)ccc1Br	-2%	12%	16%	-11%	-17%	1%
CC(C)c1ccccc1NC(=O)Cn1c(/C=C/c2ccccc2)nc2ccccc21	-3%	u	10%	x	21µM*	u
COCc1nn2c(N)c(-c3ccccc3)cnc2c1-c1ccccc1	2.8µM*	-7%	2.8µM*	x	0.85µM*	u
O=C(Cc1csc(NC(=O)Nc2cccc(Cl)c2)n1)NCc1ccccn1	22%	19%	u	x	2.7µM*	2%
N/C(=N/OC(=O)c1cccc([N+](=O)[O-])c1)c1cccc([N+](=O)[O-])c1	15%	u	12%	0%	u	8%
Cc1ccc(Nc2nc(N)nc(CSc3nc4ccccc4s3)n2)cc1	3%	u	0%	-1%	-26%	-7%
COc1ccc(-c2noc(-c3ccc(Cl)cc3[N+](=O)[O-])n2)cc1OC	u	u	4µM*	25µM*	4.3µM*	17%
Cc1ccc(/C=N/NC(=O)Cc2cccs2)o1	10%	35%	11%	2%	-9%	-3%
CCOc1ccc(-c2ccc(/C=C3/C(=N)N4C=CSC4=NC3=O)o2)c([N+](=O)[O-])c1	0%	0%	-6%	-9%	2%	u
CCOC(=O)/C(C#N)=C/c1cn(CCOc2ccc(OC)cc2)c2ccccc12	0%	12µM*	-2%	-21%	1%	1%
CCC(C)c1ccc(NC(=O)CSc2nncn2N)cc1 (stereo not given)	16%	u	6%	-11%	u	u
COc1ccc(/C=C/C(=O)c2ccc([N+](=O)[O-])o2)cc1	-35%	u	-43%	x	-15%	-48%
CC(C)OC(=O)CSc1nnc(-c2ccc(Cl)cc2Cl)o1	6%	8%	-1%	18%	11µM*	-3%
COc1ccc(N2CCN(C(=O)CNC(=O)c3ccccc3Cl)CC2)cc1	0%	-5%	-10%	x	2%	-7%
COc1ccc(N2C(=O)c3ccccc3NC2c2ccc(OC)c(Cn3nnc4ccccc43)c2)cc1 (stereo not given)	u	u	u	14µM*	1%	13%
COc1cccc(CNc2cnc3ccccc3c2)c1O	1.6µM*	u	1.8µM*	3.5µM*	2.4µM*	12µM*
Cc1ccc2nc(SCC(=O)N3CCOCC3)[nH]c2c1	2.5µM*	u	1.6µM*	u	6.7µM*	9.2µM*
Nc1c(-c2ccccc2)cnc2cc(-c3ccccc3)nn12	1.4µM*	u	0.71µM*	4.5µM*	0.6µM*	2.6µM*
SMILES	NPC1 prom act	ELG1 DNA repair	Rab9 promoter act	SMN2 splice up	FLuc counter	ELG1 genotox
COc1ccc2oc(C(=O)OCC(=O)N(C)C3CCS(=O)(=O)C3)c(C)c2c1 (stereo not given)	-2%	2%	3%	x	-10%	-1%
CCN(CC(=O)NCc1ccc(Cl)cc1)C(=O)CCc1ccccc1	-5%	3%	-4%	x	0%	-7%
Cc1cccc(NC(=O)COc2ccc(-c3nn(C)c(=O)c4ccccc34)cc2)c1	-3%	15µM*	0%	-13%	-1%	2%
O=c1cc2oc3cc(O)c(O)cc3c(-c3ccccc3[N+](=O)[O-])c-2cc1O	-31%	21µM*	-24%	x	u	-4%
COCCCNC(=O)Cn1cnc2c(NCc3ccccc3)ncnc21	x	9%	x	x	x	3%
Nc1nc(CCl)nc(Nc2ccccc2)n1	-36%	-16%	-48%	x	u	-11%
Cc1ccc2nc(C3CCN(C(=O)NCc4ccccc4)CC3)[nH]c2c1	11%	14%	-7%	2%	17µM*	6%
O=C(Nc1ccc(OCc2ccccc2)cc1)c1ccccc1	u	u	u	u	1%	16%
Cc1ccc(C)c(N(Cc2cc3ccc(C)cc3[nH]c2=O)C(=O)c2ccco2)c1	-4%	u	0%	x	-4%	-3%
CCCCc1c(O)nc2sccn2c1=O	-3%	-7%	2%	-25%	7%	-2%
Cc1ccc2occ(CC(=O)N(Cc3ccc(Cl)cc3)Cc3ccco3)c2c1	x	x	x	-27%	u	x
COc1ccc(C(=O)N/N=C\c2coc3ccc(Cl)cc3c2=O)cc1	-2%	u	8%	x	-2%	-20%
N#Cc1c(/N=C\c2ccc(O)c([N+](=O)[O-])c2)sc2c1CCCC2	28%	5%	u	x	u	11%
O=C(NCCc1nc2ccccc2[nH]1)c1cccc(Br)c1	0%	5%	-4%	-12%	6%	0%
COc1ccc(-c2cn3nc(N4CCCC(C(=O)Nc5ccc(Cl)cc5C)C4)sc3n2)cc1 (stereo not given)	x	x	x	x	-4%	x
CC(C)CCNC(=O)c1ccc2c(c1)nc1n2CCCCC1	x	x	x	x	6µM*	x
